# Compound activity (PubChem BioAssay)
# EBV gp42 block: inhibitors of Epstein-Barr virus glycoprotein 42; Q1HVG2; Fluorescence polarization binding assay, mP read-out; inhibition, % (tested at 21.74 µM); hit rate 0.42% among 220,000; in the data active = inhibition above about 50%
# Target sequence (Q1HVG2 whole entry, looked up): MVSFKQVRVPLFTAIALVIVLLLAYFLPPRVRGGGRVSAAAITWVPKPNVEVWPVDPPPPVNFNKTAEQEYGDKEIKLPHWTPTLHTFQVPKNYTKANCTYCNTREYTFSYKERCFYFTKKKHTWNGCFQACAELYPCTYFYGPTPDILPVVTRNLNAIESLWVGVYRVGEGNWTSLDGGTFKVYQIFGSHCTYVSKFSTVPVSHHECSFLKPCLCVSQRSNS
# MEX-5 binding: C. elegans MEX-5 TCR-2 RNA binding activity | Q9XUB2 | MEX-5/FITC-TCR2 RNA binding, fluorescence polarization; active compounds read low | activity score (negative = inhibition of binding), % at 10 µM | hit rate 0.38% among 300,000 | AID 1832;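 active = inhibition past about -25% in most replicates, and total fluorescence under double the plate's negative control median, limit read from the data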;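 also: 0% = DMSO and -100% = 5 µM competing unlabeled TCR2 RNA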
# Target sequence (Q9XUB2 whole entry, looked up): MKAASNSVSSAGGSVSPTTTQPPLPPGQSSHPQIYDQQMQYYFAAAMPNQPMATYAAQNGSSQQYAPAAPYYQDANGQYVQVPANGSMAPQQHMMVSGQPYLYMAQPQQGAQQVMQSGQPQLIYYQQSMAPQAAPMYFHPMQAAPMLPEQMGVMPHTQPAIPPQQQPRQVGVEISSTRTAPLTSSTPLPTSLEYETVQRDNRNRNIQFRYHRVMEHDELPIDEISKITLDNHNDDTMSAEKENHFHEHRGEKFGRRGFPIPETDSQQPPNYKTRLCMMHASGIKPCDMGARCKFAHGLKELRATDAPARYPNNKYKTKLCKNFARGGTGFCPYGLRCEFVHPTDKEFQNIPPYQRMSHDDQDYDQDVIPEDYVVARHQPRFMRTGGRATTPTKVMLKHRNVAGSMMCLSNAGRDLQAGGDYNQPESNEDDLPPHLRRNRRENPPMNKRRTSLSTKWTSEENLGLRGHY
# ZTA counter: blocks Epstein-Barr virus ZTA, an EBNA-1 counter-screen. P03206. ZTA-DNA binding, fluorescence polarization. inhibition, % at 11 µM. hit rate 0.15% among 320,000. AID 2234; in the data active = inhibition above about 33%
# EBNA-1 inh: blocks EBNA-1 binding to DNA | EBNA-1 DNA binding, fluorescence polarization | inhibition, % at 14.8 µM | hit rate 0.34% among 300,000 | AID 1950; in the data active = inhibition above about 28%
# EBNA-1 inh conf: EBNA-1 (EBV) inhibition, confirmation; inhibition, % at 14.8 µM; hit rate 35% among 830; shares compounds with EBNA-1 inh; Recombinant EBNA-1 DBD, Cy5-DNA fluorescence polarization;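 active = mean inhibition across replicates above a set limit taken from the earlier primary screen, cut at about 28% in these data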;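 also: plate controls were EBNA-1 protein with DMSO for no effect and wells lacking EBNA-1 for full effect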
# ZTA counter trip: ZTA (EBV) inhibition, triplicate counter-screen. shares compounds with EBNA-1 inh. Zta-ZRE DNA binding, Cy5 fluorescence polarization. inhibition, % at 11.1 µM. 830 tested, under 10 active. AID 2328;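 active = mean inhibition over triplicates above a set limit taken from the primary EBNA-1 screen, cut at about 37% in these data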;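 also: purified full length Zta protein with Cy5 labeled ZRE DNA probe; 0% = Zta with DMSO and 100% = wells lacking Zta protein; inhibitors lower polarization by freeing the labeled DNA probe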
# Numbers without * were called inactive; ? = inconclusive; . = no result shown; + = active, no number; ! = a repeat was not active. Hits are enriched below; roughly 1% of the tested compounds scored in any of these assays.
SMILES,EBV gp42 block,MEX-5 binding,ZTA counter,EBNA-1 inh,EBNA-1 inh conf,ZTA counter trip
OC(c1ccc(F)cc1)C(CN1CCOCC1)c1ccccc1 (stereo not given),.,-0.5,14.1,-15.6,.,.
O=C(Nc1ccc(Cc2ccncc2)cc1)c1ccc(S(=O)(=O)N2CCCC2)cc1,3.0,0.6,.,.,.,.
CCOC(=O)c1c(-c2ccc(C)o2)csc1NC(=S)NC(=O)c1ccc(F)cc1,-5.1,-0.8,14.6,28.2*,26.0,-3.4
CCCCN(CC)CCNC(=O)CN1C(=O)COc2ccc(S(=O)(=O)N3CCCC3)cc21,-13.2,2.8,2.3,77.2*,-1.6,-2.4
CCOC(=O)c1c(C)[nH]c(C(=O)COC(=O)CCS(=O)(=O)c2ccc(C)cc2)c1C,-8.5,0.4,1.0,39.4*,28.8*,6.5
O=S(=O)(NCC1CN(S(=O)(=O)c2c(F)cccc2F)C1)c1ccc2c(c1)OCCO2,.,.,-4.6,.,.,.
COc1ccc(-c2c(C#N)c(SCC(N)=O)nc3c2CCCC3)cc1,-7.6,-1.9,8.4,8.7,.,.
COc1ccc(NC(=O)c2cc(-c3cc(C)c(C)cc3O)n[nH]2)c(OC)c1,.,-2.0,6.0,7.8,.,.
COc1ccc(C)cc1N(C(=O)c1snc(C(N)=O)c1N)C(C(=O)NC1CCCCC1)c1ccc(C)o1 (stereo not given),.,1.9,.,.,.,.
CCc1nn(-c2ccccc2)c(=S)c2ccccc12,2.0,-3.5,-3.7,35.0*,-2.3,9.2
COc1cccc(CNC(=O)c2cc3oc4ccccc4c3n2C)c1OC,10.2,-3.1,1.4,31.6*,24.1,-11.2
O=C1C(=O)N(Cc2cccnc2)C(c2cccc(Br)c2)/C1=C(/O)c1ccc2c(c1)OCO2 (stereo not given),.,-2.0,-10.3,1.6,.,.
CC(=O)Nc1nnc(SCC(=O)c2ccc3c(c2)Cc2ccccc2-3)s1,-12.3,-3.3,8.5,40.1*,43.3*,2.9
CNS(=O)(=O)c1cccc(C(=O)NCC(C)(C)N2CCCCC2)c1,.,2.3,0.6,-2.2,.,.
O=C(O)CCCN1C(=O)/C(=C/c2ccc(-c3nc4ccccc4s3)o2)SC1=S,-38.6,-29.3*,3.5,4.2,.,.
Cc1ccc(S(=O)(=O)N(C(=N)N)c2nc(N(C)C)nc(N(C)C)n2)cc1,.,2.6,5.5,30.6*,5.0,5.1
CCCCOc1ccc(C(=O)Nc2ccc(C)cc2[N+](=O)[O-])cc1,-10.4,1.1,-4.6,34.1*,1.0,7.4
COc1ccccc1CCC(=O)OCC(=O)NC1CC1,.,-0.3,-4.8,-4.2,.,.
C=CCn1c(N)cc(=O)nc1SCC(=O)Nc1ccc(C(=O)OCC)cc1,.,-1.0,-7.6,-2.4,.,.
O=C(NNS(=O)(=O)c1ccccc1)c1csc(-c2cccnc2)n1,-4.0,-14.2,-5.6,-1.0,.,.
Nc1c(C(=O)Nc2ccc3c(c2)OCCO3)nnn1Cc1cccc(Br)c1,.,-0.7,-0.7,35.7*,29.8*,0.8
Cc1cc(C(=O)CCC(=O)N(C)CC(=O)Nc2c(Cl)cccc2Cl)c(C)s1,.,-0.7,-9.8,-5.9,.,.
O=C(NC(=S)Nc1ccc(S(=O)(=O)N2CCCCCC2)cc1)c1cccs1,-7.9,-3.3,-12.6,85.0*,65.6*,18.1
O=C(O)C/C(=C\c1ccc2c(c1)OCO2)c1nc2ccccc2s1,.,-1.6,7.7,13.6,.,.
CC(C)c1ccc(C2CC(=O)N3CN(C)CSC3=C2C#N)cc1 (stereo not given),-25.1,-0.6,6.0,5.7,.,.
SMILES,EBV gp42 block,MEX-5 binding,ZTA counter,EBNA-1 inh,EBNA-1 inh conf,ZTA counter trip
Cc1cc(C)n2[nH]c(=O)c(N=Nc3ccccc3)c2n1,-9.2,-5.9,0.6,-12.4,.,.
O=C1ON=C(c2ccccc2)/C1=C/c1ccco1,-9.6,-6.2,-20.3,1.2,.,.
Cc1onc(-c2c(Cl)cccc2Cl)c1C(=O)NC(=S)Nc1sc2c(c1C(N)=O)CCC(C)C2 (stereo not given),-2.9,-0.2,14.5,33.8*,28.2*,2.9
CC(=O)Nc1ccc(C(=O)CSc2nnnn2C)cc1,-10.8,-1.7,-7.5,2.5,.,.
Cc1ccccc1C(=O)N1CCC(C(=O)NCCc2ccc(S(N)(=O)=O)cc2)CC1,.,-1.1,2.2,1.4,.,.
CCC(=O)NC(=S)Nc1ccc(NC(=O)c2ccc(C)c([N+](=O)[O-])c2)cc1,-12.4,4.9,1.4,43.2*,32.7*,4.7
COc1ccc(-c2csc(NC(=S)NC(=O)c3ccc(S(=O)(=O)N(C)C)cc3)n2)cc1OC,.,2.6,14.7,46.2*,58.7*,41.5*
CC1Sc2ccc(S(=O)(=O)N(C)Cc3ccccc3)cc2NC1=O (stereo not given),.,0.8,3.5,10.8,.,.
COCCN1C(=NCCCOC(C)C)N[C@@H](c2ccccc2)C(C(=O)OC)=C1C,.,-5.3,13.1,14.5,.,.
Cn1nnnc1SCc1ccc(C(=O)Nc2ccc(Br)cc2)cc1,-19.0,0.7,6.6,39.4*,17.8,1.4
CCCSc1nc2sc3c(c2c(=O)[nH]1)CCN(Cc1ccccc1)C3,45.1,-3.7,3.1,-1.7,.,.
Cc1ccc(C(C(=O)NCC2CCCO2)N(Cc2ccccc2F)C(=O)Cn2nnc(-c3cccs3)n2)cc1 (stereo not given),-21.8,1.8,-9.5,36.6*,-1.0,0.3
CCN(/N=C/c1ccc(Cl)cc1)c1cc(=O)n(C)c(=O)[nH]1,-3.0,-1.2,-7.5,37.3*,-8.3,-8.5
Cc1ccc(CNC(=O)c2ccc(CNS(=O)(=O)c3ccc4c(c3)C(C)(C)C(=O)N4C)cc2)o1,.,1.8,8.9,-3.7,.,.
COc1ccccc1NS(=O)(=O)c1cccc(C(=O)N2CCN(C(=O)c3ccco3)CC2)c1,.,.,-20.9,.,.,.
COc1ccccc1CNC(=O)c1ccc2nc3[nH]c4ccccc4c3nc2c1,5.2,.,8.2,65.1*,67.4*,-9.6
Cc1cccc(/C=N/NC(=O)c2cc3c(s2)-c2ccccc2CC3)c1,-3.1,-2.6,9.0,132.1*,-4.0,5.4
Cc1ccc2c(N)c(C)ccc2c1,-17.1,-2.1,19.4,5.4,.,.
O=[N+]([O-])c1ccccc1NCCNc1ncc(C(F)(F)F)cc1Cl,-5.2,3.2,25.4,61.6*,53.1*,11.4
COc1ccc(CC(=O)Nc2ccc3c(C)cc(=O)oc3c2)cc1OC,-10.1,3.3,-8.5,40.1*,8.2,0.3
COc1ccc(Nc2nc(NCc3ccco3)nc(N)c2[N+](=O)[O-])cc1,-4.2,1.2,17.1,39.0*,12.1,1.1
COc1ccc(CNC(=O)CCCCCn2c(SCC#N)nc3cc4c(cc3c2=O)OCO4)cc1,-9.9,-1.8,8.0,38.3*,5.8,12.4
C#CCOCCOCCOCCNc1nc(N2CCOCC2)nc(N2CCN(C(=O)CCCCCCCCCCNC(=O)[C@H]([C@@H](C)CC)n3cc(CCCCN=C(N)N)nn3)CC2)n1,.,.,6.1,2.8,.,.
CS(=O)(=O)Nc1cccc(C2=NN(S(C)(=O)=O)C(c3ccc4c(c3)OCO4)C2)c1 (stereo not given),-14.0,0.1,0.6,8.3,.,.
CC1=C(C#N)C(=O)N(C2CCS(=O)(=O)C2)C(=O)/C1=C\c1ccc(C)o1 (stereo not given),117.9*,?,17.3,9.2,.,.
COc1ccc(CN(CCN(C)C)c2ccccn2)cc1,-10.5,-2.2,30.9,+!,7.8,7.8
N=C1/C(=C\c2ccc(-c3cccc(Cl)c3)o2)C(=O)N=C2SC=C(c3ccccc3)N12,-20.3,-0.6,-2.4,13.4,.,.
